# Results filed as inconclusive are left out. Unmarked numbers belong to inactive results. Unless noted, the call rests on the fitted dose curve.
# Biological target: Estrogen receptor (Homo sapiens) (UniProt P03372)
# Experiment: qHTS assay to identify small molecule antagonists of the estrogen receptor alpha (ER-alpha) signaling pathway (AID 743069; active means well fitted curve in the direction sought with a large enough effect in the signal ratio in the repeat runs, not every such curve was filed as active; the % refers to the signal ratio)
# Settings: HEK293 ER-alpha-UAS-bla, beta-lactamase ratio, antagonist mode; series mostly up to 69.4 µM; activity, negative = inhibition: at the top concentration
# Outline: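 In this cell-based reporter format, GripTite HEK293 cells harbouring ER-alpha-UAS-bla were grown overnight with 2% charcoal-stripped FBS, dosed with DMSO-dissolved compounds, then challenged with 17beta-estradiol. After 18 hr at 37C, beta-lactamase activity was detected by FRET fluorescence.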
# On the % scale 0 is the no-effect control and ±100 the full control effect.
# Sequence of Estrogen receptor (Homo sapiens) (P03372 whole entry, looked up): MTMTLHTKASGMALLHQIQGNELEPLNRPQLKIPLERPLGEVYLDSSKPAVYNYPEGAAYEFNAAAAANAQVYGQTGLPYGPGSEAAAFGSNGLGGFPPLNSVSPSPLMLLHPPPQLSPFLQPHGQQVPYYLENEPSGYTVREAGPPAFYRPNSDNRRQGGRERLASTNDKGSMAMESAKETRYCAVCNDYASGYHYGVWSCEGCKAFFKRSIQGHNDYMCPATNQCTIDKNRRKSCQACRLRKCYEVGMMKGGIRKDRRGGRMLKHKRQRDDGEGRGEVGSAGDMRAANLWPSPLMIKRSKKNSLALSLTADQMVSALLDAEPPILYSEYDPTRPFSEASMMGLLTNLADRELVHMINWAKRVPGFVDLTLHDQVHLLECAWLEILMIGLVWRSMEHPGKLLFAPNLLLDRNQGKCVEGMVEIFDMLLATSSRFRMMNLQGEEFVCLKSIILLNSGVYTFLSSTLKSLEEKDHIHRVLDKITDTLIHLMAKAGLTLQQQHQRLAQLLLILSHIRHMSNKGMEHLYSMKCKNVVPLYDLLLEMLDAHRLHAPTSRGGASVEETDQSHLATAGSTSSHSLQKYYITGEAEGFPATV
row,SMILES,"activity, negative = inhibition"
1,COC(=O)c1cccc(Cl)c1,-4.93%
2,CCCCCCCCCCCCCCCCCC#N,-11.7% [at 79.1 µM]
3,CCCCCc1cccc(=O)o1,3.92%
4,Cc1ccc(C(=O)O)cc1[N+](=O)[O-],11.6%
5,CCC/C=C(\C=O)CC,7.67%
6,CSc1cnccn1,-10%
7,CC/C(C)=N\O[Si](C)(O/N=C(\C)CC)O/N=C(\C)CC,-6.82% [at 79.1 µM]
8,CCCSSCCC,-4.14%
9,Cc1ncc([N+](=O)[O-])n1CC(C)O (stereo unspecified),4.97%
10,C[C@@H](O)C(=O)O,-14.2% [at 79.1 µM]
11,COc1ccc2c(c1)c1c3n2CCN(C)C3=NCC1,11.9%
12,O=C[O][Al]([O]C=O)[O]C=O,-13.9%
13,C/C(CC(C)C)=N\O,-11.4%
14,Cn1nnc2c(C(N)=O)ncn2c1=O,-4.67%
15,CC(C)C1OCCN1CCOC(=O)NCCCCCCNC(=O)OCCN1CCOC1C(C)C (stereo unspecified),29.5%
16,CC(C)Cn1cnc2c1c(=O)n(C)c(=O)n2C,10.5%
17,O=C(NCN1CCOCC1)c1cnccn1,5.6%

row,SMILES,"activity, negative = inhibition"
1,CC1c2ccccc2CN1NC(=O)c1ccc(Cl)c(S(N)(=O)=O)c1 (stereo unspecified),-4.33%
2,CCCCOC(=O)[C@H](C)O,4.93%
3,OC1OCCOC1O (stereo unspecified),5.8%
4,CC(C)(C)NC[C@H](O)COc1cccc2c1CCCC2=O,9.2% [at 32.6 µM]
5,O=C(O)CCCCCC(=O)O,2.29% [at 79.1 µM]
6,C=CCCCCCCCCC(=O)OCCCC,5.79%
7,CCOCCOCC,4.45% [at 79.1 µM]
8,OCC1CCC(CO)CC1 (stereo unspecified),8.25% [at 79.1 µM]
9,CCCCCCCCCCOC(C)=O,12%
10,CC(C)CO,-17% [at 79.1 µM]
11,CC12CCC(C1)C(C)(C)C2O (stereo unspecified),-13.8%
12,CC(=O)OC1CCCCC1C(C)(C)C (stereo unspecified),15.9%
13,CC(=O)OCC(=O)Nc1cc(C#N)cc(NC(=O)COC(C)=O)c1Cl,-14.8%
14,N#CCC(=O)NN,-5.02%
15,O=C1CCCCO1,-11.8%
16,CCO,-7.81% [at 79.1 µM]
17,CC1(C)[C@H]2CC[C@](C)(C2)[C@H]1O,-3.85% [at 79.1 µM]

# Tested on: not listed separately
# Experiment: qHTS assay to identify small molecule antagonists of the estrogen receptor alpha (ER-alpha) signaling pathway - cell viability counter screen (AID 743074); further: nearly all actives have a fitted effect of over 45% in size
# Settings: ERalpha-bla HEK293 viability, CellTiter-Glo luminescence, 18 h; series mostly up to 69.4 µM; activity, negative = cytotoxicity: at the top concentration
row,SMILES,"activity, negative = cytotoxicity"
1,COC(=O)c1cccc(Cl)c1,-7.49%
2,CCCCCCCCCCCCCCCCCC#N,-3.66% [at 79.1 µM]
3,CCCCCc1cccc(=O)o1,-13%
4,Cc1ccc(C(=O)O)cc1[N+](=O)[O-],10.7%
5,CCC/C=C(\C=O)CC,32.9%
6,CSc1cnccn1,13.3%
7,CC/C(C)=N\O[Si](C)(O/N=C(\C)CC)O/N=C(\C)CC,9.8% [at 79.1 µM]
8,CCCSSCCC,12.2%
9,Cc1ncc([N+](=O)[O-])n1CC(C)O (stereo unspecified),16.3%
10,C[C@@H](O)C(=O)O,14.3% [at 79.1 µM]
11,COc1ccc2c(c1)c1c3n2CCN(C)C3=NCC1,12.3%
12,O=C[O][Al]([O]C=O)[O]C=O,13.2%
13,C/C(CC(C)C)=N\O,-10.2%
14,Cn1nnc2c(C(N)=O)ncn2c1=O,-6.09%
15,CC(C)C1OCCN1CCOC(=O)NCCCCCCNC(=O)OCCN1CCOC1C(C)C (stereo unspecified),-6.76%
16,CC(C)Cn1cnc2c1c(=O)n(C)c(=O)n2C,-7.26%
17,O=C(NCN1CCOCC1)c1cnccn1,13.5%
